{"source": "PubChem BioAssay (NCATS)", "note": "Where “and” joins values, the source holds several entries; their conditions need not be identical. Equal entries are not always repeated. Results filed as inconclusive are left out. Entries that show only a call come without a potency. Calls of active or inactive are those of the source. Calls come from the whole dose curve; as a rule, active = well fitted cell-killing curve with a large enough effect; inconclusive = small, poorly fitted or top-dose-only effect, or effect the other way; inactive = flat fitted curve, though single readings scatter. Potency is the fitted concentration of half-maximal effect.", "data": [{"assay": "Cell Viability - LYMP2-003 (AID 965);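 note: cells exposed to compounds for 24 h before reading; nearly all actives have a fitted effect of over 50% in size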", "details": "LYMP2-003 lymphoblastoid cell viability; series mostly up to 92.2 µM", "description": "NIH Chemical Genomics Center [NCGC]\nNIH Molecular Libraries Screening Centers Network [MLSCN]\nNational Institutes of Environmental Health Sciences [NIEHS]\nNational Toxicology Program [NTP]\nWe have developed a 1536-well cell-based assay for quantitative high throughput screening (qHTS) against a number of cell lines to determine in vitro cytotoxicity of small molecules. This particular assay uses a human lymphoblastoid cell line (LYMP2-003) purchased from Coriell Institute for Medical Research.\nNCGC Assay Protocol Summary:\nThe CellTiter-Glo luminescent cell viability assay (Promega) is a homogeneous method to measure the number of viable cells in culture. The end point readout of this assay is based on quantitation of intracellular ATP, an indicator of metabolic activity, using the luciferase reaction. Luciferase catalyzes the oxidation of beetle Luciferin to oxyluciferin and light in the presence of ATP. The luminescent signal is proportional to amount of ATP present.\nUsing the CellTiter-Glo luminescent cell viability assay, the amount of cellular ATP was measured in the lymphoblastoid cell line with complete culture medium following compound treatment for 24 hours. The assay was performed in opaque white Kalypsys 1536-well plates. In the screen, tetraoctylammonium bromide was used as positive control. Library compounds were measured for their ability to cause acute toxicity in the cell line, as reflected by a decrease in intracellular ATP levels, in a concentration-dependent manner. […] AC50 values were determined from concentration-response data modeled with the standard Hill equation.\nqHTS protocol for CellTiter Glo lymphoblastoid cellular assay\n[Step] [Parameter] [Value] [Description]\n1. Reagent; 5 uL; 2500 lymphoblastoid cells/well\n2. Time; 5 hr; 37 C incubation\n4. Controls; 23 nL; Tetraoctylammonium bromide 6.4pM to 92 uM\n5. Time; 24 hr; 37 C incubation\n6. Reagent; 5 uL; CellTiter Glo reagent\n7. Time; 30 min; Room Temperature\n8. Detection; Luminescence; Viewlux plate reader\nKeywords: cell viability, cytotoxicity, lymphoblastoid cell line, luminescence, NTPHTS, NTPHTS_NCGC, NIEHS, DSSTox, MLSMR, MLSCN, NIH Roadmap, qHTS, NCGC", "values": [{"molecule": "COc1ccc(/C=C/c2cc(OC)cc(=O)o2)cc1", "Potency": "inactive"}, {"molecule": "CC(C)=CCCC(C)CCO", "note": "(stereo not given)", "Potency": "inactive"}, {"molecule": "Cc1ccc(N)c([N+](=O)[O-])c1", "Potency": "inactive"}, {"molecule": "Cc1ccc([N+](=O)[O-])cc1N", "Potency": "inactive"}, {"molecule": "C[C@H](CCC(=O)O)[C@H]1CC[C@H]2[C@@H]3CC[C@@H]4C[C@H](O)CC[C@]4(C)[C@H]3CC[C@]12C", "Potency": "inactive"}, {"molecule": "Cc1c(N=C=O)cccc1N=C=O", "Potency": "inactive"}, {"molecule": "O=[N+]([O-])c1cccc(Cl)c1Cl", "Potency": "inactive"}, {"molecule": "Nc1ccc(S(=O)(=O)O)cc1", "Potency": "inactive"}, {"molecule": "COc1cc(/C=C/c2ccccc2)oc(=O)c1", "Potency": "inactive"}, {"molecule": "COC(=O)c1ccc(C)cc1", "Potency": "inactive"}, {"molecule": "CCCCCCCCCCCCCC(=O)O", "Potency": "inactive"}, {"molecule": "Nc1ccc(Cl)cc1Cl", "Potency": "inactive"}, {"molecule": "C=Cc1ccccc1Cl", "Potency": "inactive"}, {"molecule": "CCCCCCCCCCCC(=O)O", "Potency": "inactive"}, {"molecule": "O=C1CCc2ccccc2O1", "Potency": "inactive"}, {"molecule": "O=S(=O)(O)c1ccccc1", "Potency": "inactive"}, {"molecule": "CC(=O)OC/C=C(\\C)CCC=C(C)C", "Potency": "inactive"}, {"molecule": "c1ccccc1", "Potency": "inactive"}, {"molecule": "CCC(C)c1ccccc1O", "note": "(stereo not given)", "Potency": "inactive"}, {"molecule": "c1ccc2c(c1)[nH]c1ccccc12", "Potency": "inactive"}, {"molecule": "ClCCCl", "Potency": "inactive"}, {"molecule": "CCCCOCCO", "Potency": "inactive"}, {"molecule": "O=C(O)c1ccccc1C(c1ccc(O)cc1)c1ccc(O)cc1", "Potency": "inactive"}, {"molecule": "O=C(O)CC(C(=O)O)C(CC(=O)O)C(=O)O", "note": "(stereo not given)", "Potency": "inactive"}, {"molecule": "O=NO", "Potency": "inactive"}, {"molecule": "C=C(C)C1CC=C(C)C(O)C1", "note": "(stereo not given)", "Potency": "inactive"}, {"molecule": "C/C=C\\c1ccc(OC)cc1", "Potency": "inactive"}, {"molecule": "COc1ccc2nc(N)sc2c1", "Potency": "inactive"}, {"molecule": "O=C(O)c1ccccc1", "Potency": "inactive"}, {"molecule": "CCO", "Potency": "inactive"}, {"molecule": "CC1(C)CC(N=C=O)CC(C)(CN=C=O)C1", "note": "(stereo not given)", "Potency": "inactive"}, {"molecule": "CCCCC(CC)CN", "note": "(stereo not given)", "Potency": "inactive"}, {"molecule": "CCCCCCCCCCCCCCC1CO1", "note": "(stereo not given)", "Potency": "inactive"}, {"molecule": "OCCNCCO", "Potency": "inactive"}, {"molecule": "NC1=NC(S)C2N=CN=C2N1", "note": "(stereo not given)", "Potency": "6.31 µM (active)"}, {"molecule": "Clc1cc(Cl)c(Cl)c(Cl)c1Cl", "Potency": "inactive"}, {"molecule": "C=CC(=O)OCCOCCOCCOCCOC(=O)C=C", "Potency": "12.6 µM (active) and 15.8 µM (active)"}, {"molecule": "CC1=C2[C@H](/C=C(\\C)C(=O)O)CC[C@@H](C)[C@H]2CC1", "Potency": "inactive"}, {"molecule": "O[C@@H]([C@H](O)[C@@H](O)CBr)[C@@H](O)CBr", "Potency": "inactive"}, {"molecule": "CN(C)CCCCCCN(C)C", "Potency": "inactive"}]}]}
